According to PubChem BioAssay AID588456 (National Center for Advancing Translational Sciences (NCATS), 2011):
Hit rate of the full screen: of about 390,000 compounds, about 55 (0.01%) were called active. Calls follow the shape of the dose curve; as a rule, active = well fitted inhibition curve with a large enough effect; inconclusive = small, poorly fitted or top-dose-only effect; inactive = no such curve, though single readings can be large or run the other way. Only a sample is shown.

biological target: Thioredoxin reductase 1, cytoplasmic (Rattus norvegicus) (UniProt O89049); experiment: qHTS Assay for Substrates of Mammalian Selenoprotein Thioredoxin Reductase 1 (TrxR1): qHTS; conditions: purified TrxR1 substrate turnover, NADPH consumption readout; series mostly up to 114 µM; also: nearly all actives have a fitted effect of over 50% in size
Sequence (O89049 whole entry, looked up): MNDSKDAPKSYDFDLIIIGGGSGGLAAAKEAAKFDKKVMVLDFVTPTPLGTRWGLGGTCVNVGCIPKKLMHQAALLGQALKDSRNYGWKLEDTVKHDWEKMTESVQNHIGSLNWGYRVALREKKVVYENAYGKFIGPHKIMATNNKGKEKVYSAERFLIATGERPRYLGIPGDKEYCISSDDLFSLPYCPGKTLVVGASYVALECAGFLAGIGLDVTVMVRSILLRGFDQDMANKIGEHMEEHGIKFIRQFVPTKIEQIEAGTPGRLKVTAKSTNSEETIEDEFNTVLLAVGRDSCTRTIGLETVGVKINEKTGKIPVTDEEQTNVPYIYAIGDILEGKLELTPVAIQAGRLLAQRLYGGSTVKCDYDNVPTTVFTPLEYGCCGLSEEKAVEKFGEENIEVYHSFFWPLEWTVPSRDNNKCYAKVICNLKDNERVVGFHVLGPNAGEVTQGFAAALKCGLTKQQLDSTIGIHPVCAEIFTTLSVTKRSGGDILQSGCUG
From the text: The selenoprotein thioredoxin reductase (TrxR; EC 1.8.1.9) is a FAD containing homodimeric pyridine nucleotide-disulfide oxidoreductase with many cellular roles. Together with NADPH and its prime substrate thioredoxin (Trx), the enzyme forms the core of the Trx system. The mammalian Trx system exerts a wide spectrum of functions including redox regulation, antioxidant defense, regulation of transcription factors as well as support of cell growth and replication. Many of these functions involve the reduction of Trx, which may subsequently reduce a number of different substrates including ribonucleotide reductase, peroxiredoxins or NFkB. Mammalian TrxR itself also has a broad substrate specificity, reducing both protein and non-protein substrates, including low molecular weight compounds such as dehydroascorbate, lipoic acid, ubiquinone, and juglone. In addition, several drugs in clinical use for anticancer treatment are indeed known to target TrxR1.
This BioAssay is a validation of an NADPH fluorescence-based, dual-purpose qHTS rTrxR1 assay designed to find potential inhibitors and substrates of rTrxR1. For this particular BioAssay, actives are potential substrate. See related BioAssay for inhibition data deposition.
NIH Molecular Libraries Probe Production Network [MLPCN]
NIH Chemical Genomics Center [NCGC]
Assay Provider: Elias Arner, Karolinska Institute
Assay protocol: 2 uL of reagents (buffer in column 4 as negative control and 90 nM rTrxR1 in columns 1-3 and 5-48) were dispensed into Greiner black solid-bottom 1,536-well assay plates, followed by 1 uL of NADPH (400 uM final concentration) to each well. The plates were centrifuged at 1000 rpm for 15 seconds and subsequently incubated for 5 min at room temperature (~22 deg C) to allow for rTrxR1 reduction. Compounds (23 nL) were then transferred via Kalypsys pin tool equipped with 1536-pin array (10 nL slotted pins, V&P Scientific, San Diego, CA). In addition, a duplicate 2-fold serial dilution of the control compounds auranofin, a known gold-based TrxR1 inhibitor, and juglone (5-hydroxy-1,4-naphthoquinone), a natural TrxR1 substrate, were pin-transferred to columns 2 and 3, respectively. After incubation for 15 min at room temperature (~22 deg C), 1 uL of selenite (400 uM final concentration) were dispensed to each well. The plate was immediately transferred to a ViewLux high-throughput CCD imager (PerkinElmer), wherein kinetic measurements of NADPH fluorescence (Ex 340 nm, Em 450 nm) were acquired (8 minute kinetic read, see Table 1). Read 1 was utilized to assess the capacity of a compound to serve as an rTrxR1 substrate, i.e. a decrease in NADPH fluorescence compared to the no-compound background is an indication of a substrate behavior for that particular compound. For inhibitory activity of a compound, delta values, computed as the difference in fluorescence intensity between the first and last reads of an 8-minute time kinetic window, were used. All reagents were diluted in an assay buffer consisting of 50 mM Tris-HCl, pH 7.5, 2 mM EDTA, and 0.01% Tween-20.
Throughout the screen, reagent bottle and all liquid lines were made light-tight to minimize reagent degradation. All screening operations were performed on a fully integrated robotic system (Kalypsys, San Diego, CA) containing one RX-130 and two RX-90 anthropomorphic robotic arms (Staubli, Duncan, SC). Library plates were screened starting from the lowest and proceeding to the highest concentration, and a 'double-pinning' step of the highest concentration was required to access higher concentrations of compounds. Vehicle-only plates, with DMSO being pin-transferred to the columns 5-48, were inserted uniformly at the beginning and the end of each library in order to monitor and record any shifts in the background, which can be affected by reagent dispensers or loss in enzyme activity over time. […]
% is scaled to controls: 0 for no effect and ±100 for the full control effect.

Activity change, negative = substrate turnover, inactive:
Nc1ccc(/C=C/c2ccnc3ccccc23)c([N+](=O)[O-])c1 7.22% [at 0.0914 µM]
O=C(CCCn1c(=O)c2cccn2c2cccnc21)NCc1ccc(F)cc1
Cc1ccc(S(=O)(=O)N2CCN(c3nc(-n4cnc5ccccc54)nc4ccccc34)CC2)cc1
CSc1n[nH]c(-c2ccco2)n1
CN(C)c1ccc(/C=C2\C=Cc3ccccc32)cc1Br
O=C(Nc1ccc2nc(SCCOc3ccccc3)sc2c1)c1ccco1
Cn1nnnc1SCCCNCc1cccc(OCc2ccc(Cl)cc2)c1
COc1ccc(/C=C/c2ccccn2)cc1OC
Cc1csc(NCC(=O)c2c[nH]c3ccccc23)n1
Nc1nc(N)c(N=O)c(N)n1
OC(CBr)C[n+]1cccc2cc(Br)ccc21 (stereo not drawn)
O=C(c1cnn2c1NC(=C1CC1)C=C2C(F)F)N1CCc2ccccc2C1
Cc1cccc(CN2Cc3cccc4c3[C@H](C=CC4)CC2=S)c1
Cc1cc[n+](C2CCCCC2)cc1
COc1cccc(Nc2nc3ccccc3c3nncn23)c1
CC(NC(=O)c1cc(Sc2ccc(F)cc2F)nc2ccccc12)c1ccccc1 (stereo not drawn)
Cc1ccc2cccc(NC(=O)c3ccc(OC(C)C)cc3)c2n1
CCc1ccc(Sc2cc(C(=O)NCCCOC(C)C)c3ccccc3n2)cc1
Nc1ncnc2c1c(I)cn2[C@@H]1C[C@H](N)[C@@H](O)[C@H]1O
Cc1ccc(NC(=O)c2cc3cc(C)ccc3n2C)cc1
O=C1COc2ccc(-c3csc(-c4ccc(Cl)cc4)n3)cc2N1
CC(C)(C)c1ccc(C(=O)C[n+]2cccc3cc(Cl)ccc32)cc1
OC(Cc1ccc2ccccc2n1)c1ccc(Cl)c(Cl)c1 (stereo not drawn)
CO[C@H]1O[C@@H]2O[C@@]3(C)CC[C@@H]4[C@@H](C)CC[C@@H]([C@H]1C)[C@@]24OO3
CCOC(=O)c1cc(-c2ccccc2)n(-c2cccc(C(=O)Nc3cc(OC)cc(OC)c3)c2)c1C
CCOC(=O)c1c(C)[nH]c(CCC(=O)Nc2ccc(OC)c(OC)c2)c1C
CCc1ccccc1NC(=O)Cn1c(=O)n(-c2cccc(C)c2)c(=O)c2c1c1cc(OC)ccc1n2C
CN(CCC#N)c1ccc(C=O)cc1
COc1ccccc1N1CCN(C2C(=O)c3ccccc3N2C(C)=O)CC1 (stereo not drawn)
CCOc1ccc(NC(=O)C(CC(C)C)N2Cc3ccccc3C2=O)cc1 (stereo not drawn)
CN(C)CCCn1c(-c2ccc(Cl)cc2)csc1=Nc1ccccc1
CC1(C)CCc2cc(S(=O)(=O)N3CCN(c4nc(-c5cccs5)nc5ccccc45)CC3)ccc2O1
C=C1C=C(C)n2ncc(C(=O)Nc3ccccc3O)c2N1
COC(=O)C1=C(C(=O)OC)[C@@H]2N(Cc3ccccc3)c3ccccc3[C@@]23C[C@@H](C(=O)OC)N(S(=O)(=O)c2ccc(C(F)(F)F)cc2)C3=N1
CCOc1ccc(N2CC(C)Cn3c2nc2c3c(=O)n(Cc3c(F)cccc3Cl)c(=O)n2C)cc1 (stereo not drawn)
C=C1C=C(C(F)F)n2ncc(C(=O)NCCc3ccccc3OC)c2N1
Cc1ccc(NC(=O)C(Cc2ccccc2)NS(=O)(=O)c2ccc3c(c2)oc(=O)n3C)cc1C (stereo not drawn)
CCOc1ccc(Nc2ncnc3scc(-c4ccc(OC)cc4)c23)cc1
COc1cccc(CNCCSc2nnnn2C)c1OCc1ccccc1Cl 8.42% [at 11.4 µM]
Cc1ccc(Cn2cnc3c(cnn3C(C)(C)C)c2=O)c(F)c1
COc1cc(C(=O)Nc2ccc(OCc3cc(=O)n4ccc(C)cc4n3)cc2)cc(OC)c1OC
CC1CCCN(c2nc3c(S(=O)(=O)c4ccc(C(C)C)cc4)nnn3c3ccsc23)C1 (stereo not drawn)
Cc1[nH]c2ccccc2c1C(=O)C(=O)N(C)c1ccccc1
CN(CC(=O)Nc1ccccc1F)S(=O)(=O)c1ccc2c(c1)c(=O)n(C)c(=O)n2C
COc1ccccc1CNC(=O)C(=O)NCC(c1ccco1)S(=O)(=O)c1ccc(F)cc1 (stereo not drawn)
CCOc1ccccc1CNC(=O)C1CCCN(S(=O)(=O)c2ccc3c(ccn3C)c2)C1 (stereo not drawn)
CN(Cc1ccccc1)c1ccc(/C=C/c2ccnc3ccccc23)cc1
Oc1ccccc1-c1nc(/C=C/c2ccc(F)cc2)no1
CC(C)Cn1c(-c2ccc(S(=O)(=O)N3CCOCC3)cc2)csc1=Nc1cc(Cl)ccc1Cl
COc1cc(OC)c(OC)cc1/C=C1\C=Cc2ccccc21 6.44% [at 0.0914 µM]
Cc1cccc(C(=O)N2CCc3cc(CNC(=O)Cc4ccc(F)cc4)ccc32)c1
Cc1nnc(SCC(=O)NCc2ccccc2Cl)c2nn(-c3ccccc3)c(C)c12
Brc1cccc[n+]1Cc1cccc(C[n+]2ccccc2Br)c1
COc1cc2[nH]c(=O)n(Cc3ccc(C(=O)NCc4ccc(C)cc4)cc3)c(=O)c2cc1OC 3.98% [at 2.29 µM]
CN(C)c1ccc(/C=N\Nc2ccc([N+](=O)[O-])cc2[N+](=O)[O-])cc1Cl
COc1cc2nc(Cl)nc(NC3CC3)c2cc1OC
Cc1nnc(C)n1-c1ccc(C(=O)Nc2cccc(Br)c2)cc1
Cc1ccc(C=O)cc1Cl
Cc1ccc(-c2nnc3ccc(SCC(N)=O)nn23)cc1
CN(C)c1ccc(C=Nc2ccc(/C=C/c3ccnc4ccccc34)cc2)cc1
Cc1nnc(NCc2ccccc2)c2c1nnn2Cc1ccc(F)cc1
CN(C)c1ccc(/C=C/c2sc3ccccc3[n+]2CCCCBr)cc1
CC(C)(C(=O)NO)c1ccccc1
O=C1O/C(=C\c2ccc(O)cc2)C(O)=C1c1ccc(O)cc1
NC1CCN(O)C1=O (stereo not drawn)
C=COC(=O)N1CCN(/[N+]([O-])=N/Oc2ccc([N+](=O)[O-])cc2[N+](=O)[O-])CC1 10.5% [at 0.457 µM]
O=C(O)c1c(Br)c(Br)c(Br)c(Br)c1C1c2ccc(O)cc2Oc2cc(O)ccc21
O=C(NCCCO)C(=O)Nc1c2c(nn1-c1ccc(F)cc1)CSC2
C(=Nc1ccc(/C=C/c2ccnc3ccccc23)cc1)c1cc2c3c(c1)CCCN3CCC2
Cc1ccc2nc3c(cc(C(=O)NC4CCCCC4)c(=N)n3C(C)C)c(=O)n2c1
Cc1ccc(CN(C(=O)COc2ccc(Cl)cc2C)C2CCS(=O)(=O)C2)o1 (stereo not drawn)
CCOc1n[nH]c(-c2ccccc2)n1
COc1ccc(CCNC(=O)CCCCn2c(=O)c3ccccc3n(Cc3ccccc3C)c2=O)cc1OC
CS(=O)c1ccc(/C=C2\C=Cc3ccccc32)cc1 (stereo not drawn) 1.35% [at 0.0914 µM]
COc1ccccc1NC(=O)C1=C(C)Nc2ncnn2C1c1sccc1C (stereo not drawn)
Cc1ccc(C2C=C(c3ccc(Cl)cc3)Nc3nc(NC(=O)CCC(=O)O)nn32)cc1 (stereo not drawn)
C/C=C/NNC(=O)Cc1ccc(OC)cc1
CCOC(=O)c1ccc(NC(=O)CCS(=O)(=O)c2ccc3c(c2)oc(=O)n3C)cc1
COCCCNC(=O)c1ccc(NC(=O)c2nsc3ccccc23)cc1
CC1(C)C=Cc2c(ccc(C(=O)/C=C/c3ccccc3)c2O)O1
CCN(CC)/[N+]([O-])=N/OCOC(=O)Cc1c(C)n(C(=O)c2ccc(Cl)cc2)c2ccc(OC)cc12 12.6% [at 0.457 µM]
CC(=O)/C(C)=N/O
COc1ccc(CN(Cc2ccccc2)C(=O)c2ccc(O)cc2)cc1COc1ccc(NC(C)=O)cc1
O=C(CSc1nc2c(c(=O)[nH]1)CN(Cc1ccc(F)cc1)CC2)Nc1ccccc1Cl
O=C(COc1ccccc1)OCc1cc(=O)n2nc(-c3cccs3)sc2n1
Cc1cccc(NC(=O)COC(=O)c2ccccc2OCc2cccc(Br)c2)c1
CN(C)C1=C2C=CC=CC2/C(=C2/C=Cc3ccccc32)C=C1 (stereo not drawn)
CSc1nc(-c2ccccc2Cl)nc2c1Cc1c(CO)cnc(C)c1O2
CN(C)c1ccc(/C=C/c2sc3ccccc3[n+]2C)cc1
Cc1cccc(NC(=O)c2ccc3nc(C(C)C)oc3c2)c1C
O=C(Nc1ccccc1C(F)(F)F)c1nc(S(=O)(=O)Cc2ccccc2F)ncc1Cl
CN(C)c1ccc(/C=C/C=C/c2ccnc3ccccc23)cc1
CCCCCCC1(C)NC(c2ccc3c(c2)OCO3)=CC(c2ccccc2O)N1 (stereo not drawn)
SCc1nc2ccc(Cl)cc2[nH]1
Cc1ccc2nc(COc3cccc(NC(=O)Nc4ccc(C)c(Cl)c4)c3)cc(=O)n2c1
O=C1C[C@H]2C=CCc3cccc(c32)CN1Cc1ccccc1
O=C1CCC[C@@H]2C[C@@]3(C[C@@H]4CCN1[C@H]24)Nc1ccccc1NC3=NCc1ccccc1
CCCCOc1ccc(CN2C(=O)C(=O)c3cc(Br)cc(C)c32)cc1OC
CCN(CC)c1ccc(/C=C/c2c(C)cnc3ccc(C)cc23)cc1
CCOc1ccc(CCNC(=O)Cn2nc(CC)n3c(cc4sc(CC)cc43)c2=O)cc1OCC
CCC(C)N(c1ccc(/C=C/c2ccnc3ccccc23)cc1)C(C)CC (stereo not drawn)
O=C(COc1ccccc1C(=O)Nc1ccccc1)Nc1cccc(F)c1
CCCCOc1ccc(C(=O)NO)cc1
